Data on one sequence can be found in PMC7862700, “An all-to-all approach to the identification of sequence-specific readers for epigenetic DNA modifications on cytosine”.

Holding throughout (assay): DAPPL (digital affinity profiling via proximity ligation, sequencing); 10 mM Tris-HCl pH 7.5, 50 mM NaCl, 1 mM DTT, 4% glycerol, room temperature, 30 min; GST-TFs on glutathione beads, 16-mer random dsDNA library, 0.1% formaldehyde crosslink after washing; high values mean tight binding
One experiment deals with T1, FEV (Homo sapiens, UniProt Q99581 1-238).
T1 sequence: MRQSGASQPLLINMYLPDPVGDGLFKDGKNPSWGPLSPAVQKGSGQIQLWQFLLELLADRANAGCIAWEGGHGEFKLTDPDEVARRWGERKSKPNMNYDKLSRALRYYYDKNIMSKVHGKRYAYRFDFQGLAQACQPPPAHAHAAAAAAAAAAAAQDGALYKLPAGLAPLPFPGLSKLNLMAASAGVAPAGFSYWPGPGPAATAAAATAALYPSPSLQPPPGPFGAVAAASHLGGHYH
To be noted: protein: recombinant; tags: N-terminal GST; dsDNA, one strand shown. Summed up: (§1)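 Binding signal is each hexamer's read frequency for a factor divided by its frequency in the tag-only sample. The factors were GST-fused human transcription factors from yeast, captured on glutathione beads, DNA-barcoded and pooled with that sample. Pools were incubated with 200 nmole of a random double-stranded 16-mer DNA library in Tris/NaCl/DTT/glycerol buffer at room temperature for 30 min, then washed, crosslinked with 0.1% formaldehyde, proximity-ligated with BsaI/T4 ligase (1 h, 37 °C), PCR-amplified and sequenced on an Illumina NextSeq500.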

Another experiment concerns the target ETV5 (Homo sapiens, UniProt P41161 1-510). The following applies: protein: recombinant; tags: N-terminal GST; dsDNA, one strand shown. Summed up:
as §1

Another experiment concerns the target HSF1 (Homo sapiens, UniProt Q00613 1-529). To be noted: protein: recombinant; tags: N-terminal GST; chain copies: 3; dsDNA, one strand shown. Summed up: as §1
The next experiment deals with T2, SPIC (Homo sapiens, UniProt Q8N5J4 1-248).
T2 sequence: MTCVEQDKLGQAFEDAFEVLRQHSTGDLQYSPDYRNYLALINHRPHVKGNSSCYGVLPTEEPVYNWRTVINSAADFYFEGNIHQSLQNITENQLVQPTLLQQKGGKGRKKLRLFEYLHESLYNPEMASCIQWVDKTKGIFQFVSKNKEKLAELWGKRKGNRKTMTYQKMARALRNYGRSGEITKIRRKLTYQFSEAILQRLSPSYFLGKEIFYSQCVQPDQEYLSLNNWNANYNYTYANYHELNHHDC
The following applies: protein: recombinant; tags: N-terminal GST; dsDNA, one strand shown. The gist of the method:
as §1

The next experiment addresses ELF4 (Homo sapiens, UniProt Q99607 1-663). The following applies: protein: recombinant; tags: N-terminal GST; dsDNA, one strand shown. The gist of the method:
as §1

For a further experiment, the target named is T3, ELK4 (Homo sapiens, UniProt P28324-2 1-405).
T3 sequence: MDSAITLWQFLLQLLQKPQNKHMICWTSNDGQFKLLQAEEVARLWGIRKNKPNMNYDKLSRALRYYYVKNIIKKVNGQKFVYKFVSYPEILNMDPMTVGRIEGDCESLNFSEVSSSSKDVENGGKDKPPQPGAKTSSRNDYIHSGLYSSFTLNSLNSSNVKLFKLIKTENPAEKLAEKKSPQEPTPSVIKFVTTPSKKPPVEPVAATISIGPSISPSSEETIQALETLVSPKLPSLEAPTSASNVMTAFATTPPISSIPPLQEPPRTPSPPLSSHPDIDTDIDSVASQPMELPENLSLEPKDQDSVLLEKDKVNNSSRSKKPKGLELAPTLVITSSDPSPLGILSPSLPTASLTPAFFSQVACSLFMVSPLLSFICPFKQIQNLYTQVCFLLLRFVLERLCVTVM
To be noted: protein: recombinant; tags: N-terminal GST; dsDNA, one strand shown. Summed up: as §1

A further experiment concerns the target T4, ETV2 (Homo sapiens, UniProt O00321 1-342).
T4 sequence: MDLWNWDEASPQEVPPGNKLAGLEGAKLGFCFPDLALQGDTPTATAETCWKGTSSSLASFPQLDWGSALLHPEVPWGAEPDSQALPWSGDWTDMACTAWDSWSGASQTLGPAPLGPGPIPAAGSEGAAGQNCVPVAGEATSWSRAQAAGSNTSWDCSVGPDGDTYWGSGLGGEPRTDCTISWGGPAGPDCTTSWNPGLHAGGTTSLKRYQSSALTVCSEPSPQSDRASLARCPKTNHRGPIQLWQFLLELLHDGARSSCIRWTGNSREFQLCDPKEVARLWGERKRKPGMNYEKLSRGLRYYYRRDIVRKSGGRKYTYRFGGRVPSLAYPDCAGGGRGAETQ
To be noted: protein: recombinant; tags: N-terminal GST; dsDNA, one strand shown. The gist of the method: as §1

The next experiment has as its target T5, ELF3 (Homo sapiens, UniProt P78545 1-371).
T5 sequence: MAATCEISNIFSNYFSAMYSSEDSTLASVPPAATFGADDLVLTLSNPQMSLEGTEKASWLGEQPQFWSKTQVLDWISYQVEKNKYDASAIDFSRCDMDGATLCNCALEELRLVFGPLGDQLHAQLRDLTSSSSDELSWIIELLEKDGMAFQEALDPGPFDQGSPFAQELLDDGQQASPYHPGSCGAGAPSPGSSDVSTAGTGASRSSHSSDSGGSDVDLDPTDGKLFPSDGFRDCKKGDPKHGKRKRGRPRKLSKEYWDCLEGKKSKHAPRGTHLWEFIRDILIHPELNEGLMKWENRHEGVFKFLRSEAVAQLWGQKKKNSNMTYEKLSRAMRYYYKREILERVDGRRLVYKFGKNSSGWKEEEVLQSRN
The following applies: protein: recombinant; tags: N-terminal GST; dsDNA, one strand shown. Summed up: as §1

For the next experiment, the target named is CRX (Homo sapiens, UniProt O43186 1-299). The following applies: protein: recombinant; tags: N-terminal GST; dsDNA, one strand shown. Summed up:
as §1

The target of another experiment is ETV1 (Homo sapiens, UniProt P50549 1-477). To be noted: protein: recombinant; tags: N-terminal GST; dsDNA, one strand shown. The gist of the method:
as §1

In the next experiment the target is T6, ERF (Homo sapiens, UniProt P50548 1-548).
T6 sequence: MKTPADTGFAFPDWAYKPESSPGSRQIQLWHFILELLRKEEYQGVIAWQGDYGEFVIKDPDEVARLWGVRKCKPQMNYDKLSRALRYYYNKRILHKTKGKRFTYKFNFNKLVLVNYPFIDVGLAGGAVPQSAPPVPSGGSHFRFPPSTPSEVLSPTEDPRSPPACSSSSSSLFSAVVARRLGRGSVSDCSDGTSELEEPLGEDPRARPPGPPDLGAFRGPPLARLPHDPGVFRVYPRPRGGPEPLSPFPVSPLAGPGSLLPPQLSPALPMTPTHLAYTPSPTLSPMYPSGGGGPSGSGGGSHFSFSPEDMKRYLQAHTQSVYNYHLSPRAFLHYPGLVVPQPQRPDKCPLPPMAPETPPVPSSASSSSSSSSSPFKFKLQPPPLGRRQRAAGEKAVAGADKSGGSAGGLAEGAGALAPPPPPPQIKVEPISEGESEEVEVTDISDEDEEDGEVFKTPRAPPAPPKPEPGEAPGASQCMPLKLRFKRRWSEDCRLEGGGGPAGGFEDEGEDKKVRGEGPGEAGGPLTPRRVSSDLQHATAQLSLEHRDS
To be noted: protein: recombinant; tags: N-terminal GST; dsDNA, one strand shown. The gist of the method: as §1

The next experiment addresses T7, ETV3L (Homo sapiens, UniProt Q6ZN32 1-361).
T7 sequence: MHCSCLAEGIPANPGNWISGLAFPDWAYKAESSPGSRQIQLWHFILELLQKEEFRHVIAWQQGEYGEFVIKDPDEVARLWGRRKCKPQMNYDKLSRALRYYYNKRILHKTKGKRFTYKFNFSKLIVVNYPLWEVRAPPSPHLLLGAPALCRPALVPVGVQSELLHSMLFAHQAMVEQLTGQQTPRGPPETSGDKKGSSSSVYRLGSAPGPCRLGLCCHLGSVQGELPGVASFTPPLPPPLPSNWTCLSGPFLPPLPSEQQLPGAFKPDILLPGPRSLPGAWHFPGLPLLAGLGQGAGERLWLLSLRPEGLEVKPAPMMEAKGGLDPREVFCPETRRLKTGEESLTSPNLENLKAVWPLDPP
To be noted: protein: recombinant; tags: N-terminal GST; dsDNA, one strand shown. The gist of the method: as §1

In the next experiment the target is T8, ETS2 (Homo sapiens, UniProt P15036 1-469).
T8 sequence: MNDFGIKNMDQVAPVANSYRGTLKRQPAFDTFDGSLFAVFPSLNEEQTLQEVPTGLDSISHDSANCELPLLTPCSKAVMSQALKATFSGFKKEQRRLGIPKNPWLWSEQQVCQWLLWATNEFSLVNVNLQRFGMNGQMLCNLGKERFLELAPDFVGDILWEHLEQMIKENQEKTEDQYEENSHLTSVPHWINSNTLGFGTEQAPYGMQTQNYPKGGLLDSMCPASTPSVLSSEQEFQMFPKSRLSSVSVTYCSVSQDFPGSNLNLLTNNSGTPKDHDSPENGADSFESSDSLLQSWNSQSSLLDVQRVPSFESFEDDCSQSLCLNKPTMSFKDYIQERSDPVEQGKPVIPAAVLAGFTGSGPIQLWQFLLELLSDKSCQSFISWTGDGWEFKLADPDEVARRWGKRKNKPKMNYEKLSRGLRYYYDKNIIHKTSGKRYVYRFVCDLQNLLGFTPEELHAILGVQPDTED
The following applies: protein: recombinant; tags: N-terminal GST; dsDNA, one strand shown. The gist of the method:
as §1

A further experiment addresses T9, SPDEF (Homo sapiens, UniProt O95238 1-335).
T9 sequence: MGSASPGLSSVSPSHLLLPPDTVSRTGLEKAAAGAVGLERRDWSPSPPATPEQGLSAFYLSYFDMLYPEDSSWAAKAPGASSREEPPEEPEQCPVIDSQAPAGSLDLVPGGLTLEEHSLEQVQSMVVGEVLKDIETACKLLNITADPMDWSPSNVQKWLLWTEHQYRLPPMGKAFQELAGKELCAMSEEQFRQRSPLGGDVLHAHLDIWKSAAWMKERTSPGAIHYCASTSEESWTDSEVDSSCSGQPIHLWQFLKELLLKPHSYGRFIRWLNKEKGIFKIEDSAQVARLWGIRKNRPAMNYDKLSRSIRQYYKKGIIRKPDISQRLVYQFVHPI
The following applies: protein: recombinant; tags: N-terminal GST; dsDNA, one strand shown. The gist of the method:
as §1

Another experiment concerns the target T10, ETV7 (Homo sapiens, UniProt Q9Y603 1-341).
T10 sequence: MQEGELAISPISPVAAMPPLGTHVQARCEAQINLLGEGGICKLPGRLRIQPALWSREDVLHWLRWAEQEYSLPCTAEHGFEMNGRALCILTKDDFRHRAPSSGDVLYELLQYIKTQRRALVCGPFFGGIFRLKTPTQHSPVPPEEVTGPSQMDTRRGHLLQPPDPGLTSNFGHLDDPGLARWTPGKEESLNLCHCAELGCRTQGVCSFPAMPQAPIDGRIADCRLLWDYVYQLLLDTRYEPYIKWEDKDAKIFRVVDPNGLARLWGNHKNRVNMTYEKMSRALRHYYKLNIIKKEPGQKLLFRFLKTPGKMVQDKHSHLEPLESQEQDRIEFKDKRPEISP
The following applies: protein: recombinant; tags: N-terminal GST; dsDNA, one strand shown. Summed up:
as §1

For a further experiment, the target named is T11, ELF5 (Homo sapiens, UniProt Q9UKW6-2 1-255).
T11 sequence: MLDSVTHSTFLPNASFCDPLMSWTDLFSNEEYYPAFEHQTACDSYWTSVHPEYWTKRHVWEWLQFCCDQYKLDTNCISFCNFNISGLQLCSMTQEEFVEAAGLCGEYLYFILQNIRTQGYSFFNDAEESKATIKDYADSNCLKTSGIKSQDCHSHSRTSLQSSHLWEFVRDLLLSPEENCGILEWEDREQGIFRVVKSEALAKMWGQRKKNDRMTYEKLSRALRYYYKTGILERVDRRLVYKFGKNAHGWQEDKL
The following applies: protein: recombinant; tags: N-terminal GST; dsDNA, one strand shown. The gist of the method:
as §1

In the next experiment the target is T12, ETV3 (Homo sapiens, UniProt P41162-2 1-143).
T12 sequence: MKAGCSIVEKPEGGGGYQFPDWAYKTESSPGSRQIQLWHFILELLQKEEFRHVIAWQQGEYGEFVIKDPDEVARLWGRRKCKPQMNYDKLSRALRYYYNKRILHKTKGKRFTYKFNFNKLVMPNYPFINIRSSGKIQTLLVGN
The following applies: protein: recombinant; tags: N-terminal GST; dsDNA, one strand shown. Summed up:
as §1

The target in a further experiment is ETV6 (Homo sapiens, UniProt P41212 1-452). To be noted: protein: recombinant; tags: N-terminal GST; dsDNA, one strand shown. Summed up: as §1
ETV6, sequence (P41212 whole entry): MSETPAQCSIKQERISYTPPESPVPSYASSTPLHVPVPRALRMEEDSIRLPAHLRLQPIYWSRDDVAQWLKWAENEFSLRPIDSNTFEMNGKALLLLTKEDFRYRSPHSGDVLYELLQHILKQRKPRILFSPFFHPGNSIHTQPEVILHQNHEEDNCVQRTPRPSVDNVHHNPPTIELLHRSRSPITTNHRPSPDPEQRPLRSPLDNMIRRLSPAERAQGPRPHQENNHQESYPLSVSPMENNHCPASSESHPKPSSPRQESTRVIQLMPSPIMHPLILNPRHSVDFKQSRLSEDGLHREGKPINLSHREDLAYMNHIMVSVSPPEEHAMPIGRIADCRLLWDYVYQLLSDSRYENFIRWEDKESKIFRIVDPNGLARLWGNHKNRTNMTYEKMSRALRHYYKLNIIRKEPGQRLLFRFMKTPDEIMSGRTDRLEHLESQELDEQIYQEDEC

ETV1, sequence (P50549 whole entry): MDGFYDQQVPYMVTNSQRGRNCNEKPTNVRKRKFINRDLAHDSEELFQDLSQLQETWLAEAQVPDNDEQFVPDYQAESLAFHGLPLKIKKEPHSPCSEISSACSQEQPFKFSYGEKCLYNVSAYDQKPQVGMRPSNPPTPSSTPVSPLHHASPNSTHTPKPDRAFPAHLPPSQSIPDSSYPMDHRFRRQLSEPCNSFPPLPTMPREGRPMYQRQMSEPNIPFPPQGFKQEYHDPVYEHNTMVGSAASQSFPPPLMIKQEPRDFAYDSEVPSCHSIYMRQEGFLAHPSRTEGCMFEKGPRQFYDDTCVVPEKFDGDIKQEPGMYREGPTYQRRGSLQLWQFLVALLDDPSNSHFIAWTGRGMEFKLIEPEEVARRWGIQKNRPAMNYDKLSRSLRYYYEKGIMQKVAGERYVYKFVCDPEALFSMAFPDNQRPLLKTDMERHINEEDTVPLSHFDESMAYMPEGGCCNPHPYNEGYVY
HSF1, sequence (Q00613 whole entry): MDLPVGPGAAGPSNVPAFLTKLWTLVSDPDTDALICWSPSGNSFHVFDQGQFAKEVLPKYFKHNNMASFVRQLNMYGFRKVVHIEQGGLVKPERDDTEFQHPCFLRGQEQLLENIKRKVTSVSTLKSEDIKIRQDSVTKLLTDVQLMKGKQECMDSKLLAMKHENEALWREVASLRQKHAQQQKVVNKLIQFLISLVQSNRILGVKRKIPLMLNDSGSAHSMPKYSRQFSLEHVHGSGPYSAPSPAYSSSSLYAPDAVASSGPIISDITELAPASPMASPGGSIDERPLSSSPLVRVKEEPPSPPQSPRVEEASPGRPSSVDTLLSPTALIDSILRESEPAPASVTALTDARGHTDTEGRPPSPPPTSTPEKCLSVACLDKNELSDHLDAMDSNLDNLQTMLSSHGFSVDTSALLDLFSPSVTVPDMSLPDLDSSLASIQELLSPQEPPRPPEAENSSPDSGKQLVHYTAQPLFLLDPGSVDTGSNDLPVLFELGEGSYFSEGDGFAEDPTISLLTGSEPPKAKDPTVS
ELF4, sequence (Q99607 whole entry): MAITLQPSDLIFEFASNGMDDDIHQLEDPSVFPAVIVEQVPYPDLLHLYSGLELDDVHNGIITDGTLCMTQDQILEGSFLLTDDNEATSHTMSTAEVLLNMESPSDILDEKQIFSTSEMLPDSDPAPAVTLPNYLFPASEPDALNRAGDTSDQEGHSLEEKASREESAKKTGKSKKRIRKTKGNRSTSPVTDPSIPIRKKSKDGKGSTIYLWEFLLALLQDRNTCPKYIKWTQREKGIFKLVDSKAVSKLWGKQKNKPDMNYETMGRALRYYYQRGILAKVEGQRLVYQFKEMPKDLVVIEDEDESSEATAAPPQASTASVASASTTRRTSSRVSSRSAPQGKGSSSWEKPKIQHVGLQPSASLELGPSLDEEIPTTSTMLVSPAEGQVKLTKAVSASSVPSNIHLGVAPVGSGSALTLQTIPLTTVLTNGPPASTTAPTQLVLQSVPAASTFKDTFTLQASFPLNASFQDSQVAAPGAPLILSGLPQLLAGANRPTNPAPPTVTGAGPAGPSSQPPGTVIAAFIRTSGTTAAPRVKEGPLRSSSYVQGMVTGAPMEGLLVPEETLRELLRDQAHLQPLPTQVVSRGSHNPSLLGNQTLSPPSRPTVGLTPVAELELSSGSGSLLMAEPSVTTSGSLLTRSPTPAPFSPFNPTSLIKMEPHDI
ETV5, sequence (P41161 whole entry): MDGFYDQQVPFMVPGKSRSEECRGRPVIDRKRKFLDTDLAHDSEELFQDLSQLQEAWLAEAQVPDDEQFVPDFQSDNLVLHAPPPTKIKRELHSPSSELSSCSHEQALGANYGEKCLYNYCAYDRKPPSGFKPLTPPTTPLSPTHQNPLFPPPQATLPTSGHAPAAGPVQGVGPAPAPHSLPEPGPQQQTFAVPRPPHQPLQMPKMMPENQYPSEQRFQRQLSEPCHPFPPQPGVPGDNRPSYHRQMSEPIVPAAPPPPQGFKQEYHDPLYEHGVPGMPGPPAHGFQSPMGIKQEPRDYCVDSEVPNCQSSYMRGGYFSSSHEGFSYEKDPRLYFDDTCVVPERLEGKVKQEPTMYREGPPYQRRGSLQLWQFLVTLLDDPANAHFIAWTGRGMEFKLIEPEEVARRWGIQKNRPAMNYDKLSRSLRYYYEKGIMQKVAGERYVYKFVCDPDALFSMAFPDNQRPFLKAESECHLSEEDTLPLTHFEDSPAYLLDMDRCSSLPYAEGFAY
CRX, sequence (O43186 whole entry): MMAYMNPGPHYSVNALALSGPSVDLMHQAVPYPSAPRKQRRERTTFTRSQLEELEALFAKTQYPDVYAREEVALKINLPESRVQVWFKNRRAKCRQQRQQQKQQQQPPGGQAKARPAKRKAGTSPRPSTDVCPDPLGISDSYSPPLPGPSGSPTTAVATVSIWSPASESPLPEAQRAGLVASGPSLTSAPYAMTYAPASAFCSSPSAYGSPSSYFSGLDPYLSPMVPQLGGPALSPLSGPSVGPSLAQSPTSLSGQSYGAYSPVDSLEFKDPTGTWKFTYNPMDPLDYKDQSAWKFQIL

In the case of TTTCAT, the binding signal with FEV was 1.12 fold enrichment (6-mer frequency, TF over GST control); with ETV5, 1.09 fold enrichment (6-mer frequency, TF over GST control); with HSF1, 1.13 fold enrichment (6-mer frequency, TF over GST control); with SPIC, 1.11 fold enrichment (6-mer frequency, TF over GST control); with ELF4, 1.2 fold enrichment (6-mer frequency, TF over GST control); in the experiment with ELK4, 1.19 fold enrichment (6-mer frequency, TF over GST control). In addition, the binding signal in the experiment with ETV2 was 1.1 fold enrichment (6-mer frequency, TF over GST control); with ELF3, 1.11 fold enrichment (6-mer frequency, TF over GST control); in the experiment with CRX, 1.18 fold enrichment (6-mer frequency, TF over GST control); with ETV1, 1.16 fold enrichment (6-mer frequency, TF over GST control); with ERF, 1.25 fold enrichment (6-mer frequency, TF over GST control); with ETV3L, 1.15 fold enrichment (6-mer frequency, TF over GST control). Also, the binding signal with ETS2 was 1.17 fold enrichment (6-mer frequency, TF over GST control); with SPDEF, 1.2 fold enrichment (6-mer frequency, TF over GST control); in the experiment with ETV7, 1.2 fold enrichment (6-mer frequency, TF over GST control); with ELF5, 1.23 fold enrichment (6-mer frequency, TF over GST control); with ETV3 it was 1.22 fold enrichment (6-mer frequency, TF over GST control); with ETV6 it was 1.13 fold enrichment (6-mer frequency, TF over GST control).
